Values joined by “and” are separate entries in the source; they are usually repeats but may differ in a detail not shown here. Identical values can stand only once. The panel holds about 79,000 compounds, 15% with a hit somewhere; the sample as a whole holds those more often. Rule as the data show it: active = growth inhibition above about 70%; inactive = the rest.
Key:
[1] = NCI Yeast Anticancer Drug Screen. Data for the rad50 strain (AID 155);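 also: 0% = growth of vehicle-only cultures of the same strain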; conditions: S. cerevisiae rad50 strain growth inhibition, hits give high values; at 50.0 µM unless noted
In short: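 Growth of the mutant yeast was measured after compound exposure and referenced to vehicle-treated cultures.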

[2] = NCI Yeast Anticancer Drug Screen. Data for the mec2-1 strain (AID 157); conditions: S. cerevisiae mec2-1 strain, hits give high values; at 50.0 µM unless noted
In short: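 Yeast mec2-1 mutant treated with compound. Readout: growth inhibition vs vehicle controls.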

[3] = NCI Yeast Anticancer Drug Screen. Data for the sgs1 mgt1 strain (AID 161);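 also: 0% = growth of cultures given vehicle only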; conditions: S. cerevisiae sgs1 mgt1 strain, hits give high values; at 50.0 µM unless noted
In short: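 Inhibition of yeast growth, normalised to vehicle-treated controls, is reported for a strain bearing genetic alterations in DNA damage repair.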

[4] = NCI Yeast Anticancer Drug Screen. Data for the cln2 rad14 strain (AID 165);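 also: 0% = growth equal to vehicle treated cultures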; conditions: S. cerevisiae cln2 rad14 strain, hits give high values; at 50.0 µM unless noted
In short: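 cln2 rad14 yeast strain; compound exposure; growth inhibition read vs vehicle controls.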

[5] = NCI Yeast Anticancer Drug Screen. Data for the bub3 strain (AID 167); conditions: S. cerevisiae bub3 mutant strain, hits give high values; at 50.0 µM unless noted
In short: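 Whole-cell yeast assay. The mutant strain was incubated with compounds, and growth inhibition was determined by comparison with vehicle-treated cells.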

[6] = NCI Yeast Anticancer Drug Screen. Data for the mlh1 rad18 strain (AID 175); conditions: S. cerevisiae mlh1 rad18 strain growth inhibition, hits give high values; at 50.0 µM unless noted
In short: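 Yeast w/ defined DNA-repair lesions; compound exposure; growth vs vehicle controls → % inhibition.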

Measured: growth inhibition

COC(=O)c1c(C)nc(C)c(N=O)c1-c1ccccc1C(F)(F)F
inactive: [1] 6.4% | [2] 5.5% | [3] 7.45% | [4] 20.1% | [5] 12.4% | [6] -44.6%

C[C@H](C(=O)O)C(=O)NC(=O)N(Cc1ccccc1)N=O
inactive: [1] -24% | [2] -24.6% | [3] -26.8% | [4] 14.3% | [5] -1.25% | [6] -8.3%

CCC1NC(=O)C1NC(=O)OC (stereo not given)
inactive: [1] 23.6% | [2] -1.15% | [3] 22.6% | [4] 0.55% | [5] 12.6% | [6] 22.8%

O=C1OC2C(O)C(CO)OC2n2c1cc(=O)[nH]c2=O (stereo not given)
inactive: [1] 2.55% | [2] 13.9% | [3] 9.4% | [4] -4.15% | [5] 3.5% | [6] -5.35%

CC1(CCC(=O)O)C(=O)C(=O)CC2C1CCC1(C)C(O)CCC21 (stereo not given)
inactive: [1] -9.5% | [2] -0.6% | [3] -7.25% | [4] 0.15% | [5] -4.1% | [6] -17.4%

COc1ccc(C(=O)NNC(=O)c2cccc3ccccc23)cc1
inactive: [1] 21.8% | [2] -9.75% | [3] 9.7% | [4] 5.8% | [5] 16.6% | [6] -3.6%

c1nc2c([nH]1)CCNC2c1ccc(C2NCCc3[nH]cnc32)cc1 (stereo not given)
inactive: [1] 1.65% | [2] -1.65% | [3] 1.3% | [4] -38.9% | [5] -14.1% | [6] -2.95%

CC[C@H](CC[C@@H](C)[C@H]1CC[C@H]2[C@@H]3CC=C4C[C@@H](O)CC[C@]4(C)[C@H]3CC[C@]12C)C(C)C
inactive: [1] 26.8% and -6.4% | [2] -4.1% and -11.6% | [3] 26.6% and -12.2% | [4] 15.9% and 7.85% | [5] 5.95% and -13.2% | [6] 13.1% and -3.05%

COC1=CC(=O)c2cc3ccc(OC)c(N)c3nc2C1=O
inactive: [1] 12.8% | [2] -7.2% | [3] 5.45% | [4] -4.2% | [5] 13.3% | [6] -10.9%

CCC(CC)NC(CC)COC(=O)c1ccc(N)cc1 (stereo not given)
inactive: [1] 8.4% | [2] -4.3% | [3] -0.05% | [4] -0.5% | [5] 5.8% | [6] -4.9%

COc1ccc2oc(=N)c(C(=O)Nc3ccccc3)cc2c1
inactive: [1] 24.2% | [2] 20.1% | [3] -10.5% | [4] 4.9% | [5] -4.85% | [6] -38.4%

C[N+]1(Cc2ccco2)CCCCC1
inactive: [1] -12.6% | [2] 9.65% | [3] 0.15% | [4] -14.4% | [5] 9% | [6] -6.85%

CC[N+](CC)(CC)Cc1cn(S(=O)(=O)c2ccccc2)c2ccccc12
inactive: [1] 4.3% | [2] -0.7% | [3] -0.95% | [4] -64.7% | [5] -0.7% | [6] 5.95%

CCN1CCNC(c2ccccc2)C1(C)C (stereo not given)
inactive: [1] -2.35% | [2] -5.45% | [3] -10% | [4] -15.7% | [5] -5.95% | [6] 3.4%

C(=Nc1cccnc1)c1ccc(C=Nc2cccnc2)cc1
inactive: [1] 21.9% | [2] 37.5% | [3] 30.3% | [4] 25.1% | [5] 33.8% | [6] 33%

CCOC(=O)NC(=S)c1ccc[nH]1
inactive: [1] -10.7% | [2] -42.2% | [3] 0.2% | [4] 4.6% | [5] -36.8% | [6] -20.2%

NC(=O)c1ccc[n+]([O-])c1
inactive: [1] 15.1% | [2] -0.5% | [3] 6.35% | [4] 6.6% | [5] 2.65% | [6] -1.75%

C1CN(C23OC4(N5CCOCC5)C5C6CC(C7C6C4C72)C53)CCO1 (stereo not given)
inactive: [1] -18.9% | [2] -3% | [3] -3.9% | [4] -43.1% | [5] -0.05% | [6] -11.2%

Cc1cccc2oc3c(c(=O)c12)CC(O)C(C)(C)O3 (stereo not given)
inactive: [1] 15.6% | [2] -3.85% | [3] 20.7% | [4] -7.85% | [5] 5.65% | [6] -45%

COc1cc(CC2(C#N)c3ccccc3C=CN2C(=O)c2ccccc2)c(Oc2cc(CC3(C#N)c4ccccc4C=CN3C(=O)c3ccccc3)ccc2OC)cc1OC (stereo not given)
inactive: [1] 4.65% | [2] 8.85% | [3] 15.3% | [4] -5.6% | [5] 3.85% | [6] 32.9%

Source: PubChem BioAssay (NCI)
